# Compounds without any hit were thinned out: in the full panel of roughly 83,000, 20% have a hit.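 Testing used 96-well plates and a 48-hour single-concentration exposure. Example: -40 means 40% of the starting cells died.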 A number with no mark means an inactive call. Active and inactive are the calls of the source. Rule for the calls: active = growth percent below 10; inactive = the rest.
# Test system: HL-60(TB) leukemia
# Assay: NCI-60 one-dose screen, 48 h (100 = growth as untreated, 0 = no growth, -100 = all killed)
# Conditions: 10 µM unless noted
row,SMILES,growth
1,C=C(CNCCO)[C@@H]1CC[C@]2(CO)CC[C@]3(C)[C@H](CC[C@@H]4[C@@]5(C)CCC(NCCO)C(C)(C)[C@@H]5CC[C@]43C)[C@@H]12 (some centres undefined),66.2%
2,Cc1cn(C)cn1,116%
3,CS(=O)(=O)c1ccc(-c2[nH]c3ccc(F)cc3c2/C=N/NC(N)=S)cc1,-50.2% (active)
4,CC(=O)O[C@@H]1C2CCC3C(CC[C@@]4(C)C3CC[C@@H]4C(C)N(C)C)[C@@]2(C)CC[C@@H]1NC(=O)C=C(C)C (some centres undefined),-58.8% (active)
5,CCCOC(=O)C(O)c1ccccc1 (centres undefined),113%
6,COc1cccc(/C=C/C(=O)c2cccc(Nc3nc(Nc4ccccc4)nc(Nc4ccccc4)n3)c2)c1,94.2%
7,COc1cccc(-c2nc3sccn3c2-c2ccnc(NCCCNS(=O)(=O)c3ccccc3)c2)c1,-12.4% (active)
8,NC(=S)N/N=C/c1ccc(OC(=O)COc2ccccc2)cn1,35.3%
9,CSC1=Nc2c(c(C)c(-c3ccccc3)n2CCCCl)C2=NC(=O)CN12,27.4%
10,Cc1cc(C)n(CC(=O)Nc2ccc(-c3nc4ccccc4s3)cc2)n1,103%
11,CCC1(C(C)C)NC(=O)NC1=O (centres undefined),100%
12,O=C(CN1CCOCC1)Nc1ccc2ncnc(Nc3ccc(Oc4cccc(C(F)(F)F)c4)c(Cl)c3)c2c1,70.1%
13,COc1cc2oc(-c3cccc(C(=O)Nc4ccccc4)c3)cc(=O)c2c(O)c1OC,92.7%
14,Cc1c2ccncc2c(C)c2c1c1cc(CO)ccc1n2C,19.2%

# Reference: PubChem BioAssay (NCI)
